According to PubChem BioAssay AID1159580 (chemical genetic matrix, 2015):
Among all 5,500 compounds or so, about 2,000 (36%) were called active. Inconclusive results (about 18%) are left out. No stated cut-off is given here; in the data, active means normalized growth mostly below about 0.91 (no sharp cut-off); inconclusive means no clear call, values can overlap the other calls; inactive means mostly above about 0.92. This is one part of the list.

Experiment: chemical genetic growth profiling, strain panel (AID 1159580);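 further: tested at 20 µM; growth read once vehicle control cultures reached saturation at 30 °C; 1 = growth at the plate median or of vehicle wells; lower values mean less growth of the strain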
Details: S. cerevisiae deletion strains, growth OD
[1] = locus YHR030C, strain SLT2, active compounds read low
[2] = locus YHR079C, strain IRE1, active compounds read low
[3] = locus YJL095W, strain BCK1, active compounds read low
[4] = locus YJR066W, strain TOR1, active compounds read low
[5] = locus YLR113W, strain HOG1, active compounds read low
[6] = locus YNL183C, strain NPR1, active compounds read low
[7] = locus YOR231W, strain MKK1, active compounds read low
[8] = locus YPL256C, strain CLN2, active compounds read low

Measured: normalized growth

Cc1cc2nc3c(=O)[nH]c(=O)nc-3n(CC(O)C(O)C(O)CO)c2cc1C (configuration not stated)
inactive: locus YAL021C, strain ccr4, active compounds read low 0.995 | locus YAL026C, strain drs2, active compounds read low 0.981 | locus YAL030W, strain snc1, active compounds read low 0.944 | locus YBL061C, strain skt5, active compounds read low 0.988 | locus YBR009C, strain hhf1, active compounds read low 0.954 | locus YBR023C, strain chs3, active compounds read low 1.01 | locus YBR171W, strain sec66, active compounds read low 0.962 | locus YBR231C, strain swc5, active compounds read low 1.01 | locus YBR279W, strain paf1, active compounds read low 1 | locus YCL011C, strain gbp2, active compounds read low 0.987 | locus YCL016C, strain dcc1, active compounds read low 1.05 | locus YCL069W, strain vba3, active compounds read low 0.959 | locus YCR088W, strain abp1, active compounds read low 0.974 | locus YDL005C, strain med2, active compounds read low 0.99 | locus YDL040C, strain nat1, active compounds read low 0.982 | locus YDR001C, strain nth1, active compounds read low 0.982 | locus YDR069C, strain doa4, active compounds read low 0.964 | locus YDR137W, strain rgp1, active compounds read low 1.05 | locus YDR159W, strain sac3, active compounds read low 0.9 | locus YDR195W, strain ref2 1.01 | locus YDR297W, strain sur2, active compounds read low 0.955 | locus YDR334W, strain swr1, active compounds read low 0.932 | locus YDR335W, strain msn5, active compounds read low 1.02 | locus YDR392W, strain spt3, active compounds read low 0.91 | locus YEL037C, strain rad23, active compounds read low 0.974 | locus YEL061C, strain CIN8 (second series), active compounds read low 0.962 | locus YER015W, strain faa2, active compounds read low 0.97 | locus YER016W, strain bim1, active compounds read low 0.994 | locus YER111C, strain swi4, active compounds read low 1 | locus YER155C, strain BEM2 (second series), active compounds read low 0.912 | locus YFR010W, strain ubp6, active compounds read low 0.91 | locus YGL167C, strain pmr1, active compounds read low 0.958 | locus YGL173C, strain kem1, active compounds read low 0.974 | locus YGL227W, strain vid30, active compounds read low 0.98 | locus YGL240W, strain doc1, active compounds read low 0.927 | locus YGL253W, strain hxk2, active compounds read low 1.01 | locus YHR013C, strain ard1, active compounds read low 0.992 | locus YHR027C, strain rpn1, active compounds read low 0.959 | [1] 0.959 | [2] 0.968 | locus YHR142W, strain chs7, active compounds read low 1.01 | locus YJL092W, strain hpr5, active compounds read low 0.98 | locus YJL095W, strain BCK1 (second series), active compounds read low 0.985 | [3] 0.966 | locus YJL115W, strain asf1, active compounds read low 0.969 | locus YJL129C, strain trk1, active compounds read low 0.996 | locus YJL154C, strain vps35, active compounds read low 0.967 | locus YJL164C, strain tpk1, active compounds read low 0.924 | locus YJL166W, strain qcr8, active compounds read low 0.94 | locus YJL187C, strain SWE1, active compounds read low 0.974 | [4] 0.926 | locus YKL160W, strain elf1, active compounds read low 1.03 | locus YKR026C, strain gcn3, active compounds read low 0.982 | locus YKR091W, strain srl3, active compounds read low 0.985 | locus YLL001W, strain dnm1, active compounds read low 0.95 | locus YLL026W, active compounds read low 0.973 | locus YLL041C, strain sdh2, active compounds read low 1 | locus YLR027C, strain aat2, active compounds read low 0.98 | [5] 0.957 | locus YLR221C, strain rsa3, active compounds read low 0.937 | locus YLR258W, strain gsy2, active compounds read low 1 | locus YLR262C, strain YPT6 (second series), active compounds read low 0.988 | locus YLR320W, strain mms22, active compounds read low 0.956 | locus YLR342W, strain FKS1, active compounds read low 0.964 | locus YLR357W, strain rsc2, active compounds read low 0.9 | locus YLR370C, strain arc18, active compounds read low 1.01 | locus YLR384C, strain iki3, active compounds read low 1.01 | locus YML120C, strain ndi1, active compounds read low 0.918 | locus YMR058W, strain fet3, active compounds read low 0.941 | locus YMR125W, strain sto1, active compounds read low 0.985 | locus YMR129W, active compounds read low 1 | locus YMR205C, strain PFK2, active compounds read low 1 | locus YMR231W, strain pep5, active compounds read low 0.968 | locus YNL071W, strain lat1, active compounds read low 0.972 | [6] 0.933 | locus YNL209W, strain ssb2, active compounds read low 1 | locus YNL248C, strain rpa49, active compounds read low 0.997 | locus YNL322C, strain KRE1 (second series), active compounds read low 0.996 | locus YNR049C, strain mso1, active compounds read low 0.994 | locus YOR001W, strain rrp6, active compounds read low 0.908 | locus YOR070C, strain gyp1, active compounds read low 0.984 | locus YOR080W, strain dia2, active compounds read low 0.989 | locus YOR083W, strain WHI5, active compounds read low 0.951 | locus YOR106W, strain vam3, active compounds read low 0.96 | [7] 0.966 | locus YOR265W, strain rbl2, active compounds read low 0.973 | locus YOR270C, strain vph1, active compounds read low 0.965 | locus YOR290C, strain snf2, active compounds read low 1.01 | locus YPL051W, strain arl3, active compounds read low 1.01 | locus YPL078C, strain atp4, active compounds read low 1.02 | locus YPL106C, strain sse1, active compounds read low 0.951 | locus YPL240C, strain hsp82, active compounds read low 0.996 | [8] 0.98
active: locus YEL003W, strain gim4, active compounds read low 0.907

Cc1cc2nc3c(=O)[nH]c(=O)nc-3n(C[C@@H](O)[C@@H](O)[C@@H](O)COP(=O)(O)O)c2cc1C
inactive: [1] 1.04 | [2] 1.04 | [3] 1.03 | [4] 0.966 | [5] 1.03 | [6] 0.97 | [7] 1.04 | [8] 1.04
